From PubChem BioAssay AID1053124 (Broad Institute, 2014) come the findings set out here.

Potency and affinity values are given separately. The source made the active and inactive calls.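 The calls were made as follows: active = cell killing whose fitted half-effect concentration is at most twice the top valid dose tested; inconclusive = flat curve with 30 to 70% killing, or a poor fit; inactive = effect in the rising direction, plus the rest.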

A short description of the test: viability loss in A549 lung cells – cell-based, ATP luminescence, cherry-pick, set 2, cytotoxicity control, dose response (AID 1053124). Particulars: ATP luminescence (CellTiter-Glo), 72 h; series mostly up to 26 µM.
With `C[C@H](NC(=O)c1nc[nH]c1C(=O)N[C@@H](Cc1ccccc1)C(=O)OC(C)(C)C)C(=O)OCc1ccccc1`, the outcome was inactive.
The result for `Cc1c(C=O)c2ccccn2c1C(=O)c1cccs1` reads “inactive”.
The result for `CCc1nc2ccc(C(=O)NCCc3c[nH]c4ccccc34)cn2c1N(C=O)CCC(C)C` reads “inactive”; that for `COc1ccc(C(=O)c2sc3nc(-c4ccc(OC)cc4)ccc3c2N)cc1`, “inactive”; that for `CC1=C(C(=O)N2CCN(c3cc(C)ccc3C)CC2)C2(CCCCC2)OC1=O`, “inactive”.
In the case of `C=CCc1c(O)c(CC)cc2c(C)cc(=O)oc12`, the compound was called inactive.
With `COc1ccc(CCN=C(N)NS(=O)(=O)c2ccc(F)cc2)cc1` the entry was “inactive”; with `COc1ccc(Br)c(Cn2c(C)c(C(=O)NCc3ccc4c(c3)OCCO4)sc2=O)c1`, “inactive”; with `Cc1c(C(=O)NCc2ccc3c(c2)OCCO3)sc(=O)n1Cc1ccccc1F`, “inactive”.
The result for `CC(=O)c1sc(N/N=C\c2ccc(N(C)C)cc2)nc1C` reads “inactive”; that for `COc1ccccc1C(=O)c1cc2ccc(O)cc2oc1=O`, “inactive”.
On to `CNNC(=S)NC1CC2CC1C1C=CCC21` (centres undefined), for which the compound was called inactive.
Take `Cc1ccc2nc3c(cc(S(=O)(=O)c4ccccc4)c(=N)n3Cc3ccco3)c(=O)n2c1`: the compound was classed as inactive.
With `COc1cc(C(=O)NCCCNc2nc3c(C)cc(C)cc3cc2C#N)cc(OC)c1OC` the entry was “inactive”; with `COCCCn1c(=N)c(C(=O)NC2CCCCC2)cc2c(=O)n3ccccc3nc21`, “inactive”.
With `CN(C)/C=C/C(=O)c1c(F)cccc1F`, the compound was called inactive.
The result for `CCOC(=O)c1cc2c(=O)n3ccccc3nc2n(C(C)C)c1=NC(=O)c1ccco1` reads “inactive”; that for `Cc1ccc2nc3c(cc(C(=O)NCc4ccccc4)c(=N)n3CCCn3ccnc3)c(=O)n2c1`, “inactive”; that for `CN1CCN(c2nc3ccccn3c(=O)c2/C=C(\C#N)S(=O)(=O)c2ccccc2)CC1`, “inactive”.
With `COc1ccc(CCNC(=O)c2cc(S(=O)(=O)N3CCCCC3)c[nH]2)cc1OC` the entry was “inactive”; with `CCC(C)NC(=S)N1CCN(Cc2ccc3c(c2)OCO3)CC1` (centres undefined), “inactive”; with `Clc1ccccc1C1=CC(c2ccco2)n2ncnc2N1` (centres undefined), “inactive”.
Consider `CCN(CC)CCCNc1nc(C)cc(COC)c1C#N`, for which the compound was classed as inactive.
The result for `COc1ccc(S(=O)(=O)Cc2ccc(C(=O)N3CCN(Cc4ccccc4)CC3)o2)cc1` reads “inactive”.
With `O=C(NCc1nnnn1-c1ccc(Cl)cc1)C1CC(=O)N(c2ccc(F)cc2)C1` (centres undefined) the entry was “inactive”; with `Nc1ccc2nc(-c3ccccc3)cnc2c1`, “inactive”.
The result for `O=C(/C=C/c1ccccc1)C1=C(O)C(=O)N(CCO)C1c1ccc2c(c1)OCO2` (centres undefined) reads “inactive”.
As for `CCOc1ccc2nc(NCCNC(=O)CC)c(C#N)cc2c1`, the outcome was inactive.
As to `CC(=O)Oc1ccc2cc(-c3nc4ccccc4n3C)c(=O)oc2c1`, the result was inactive.
The result for `CC(C)CCN1C(=O)c2cccc3c(N)ccc(c23)C1=O` reads “inactive”; that for `COc1ccc(CCNC(=O)CSc2cn(Cc3cccc(C)c3)c3ccccc23)cc1OC`, “inactive”.
With `O=C(CCCN1C(=O)CSc2ncccc21)N1CCN(Cc2ccccc2)CC1` the entry was “inactive”; with `COc1cc(C(=O)OCC(C)=O)cc(NC(=O)c2ccco2)c1OC`, “inactive”; with `Cc1oc(/N=C/c2ccc(O)cc2O)c(C#N)c1C`, “inactive”.
`CC(C)c1ccc(/C=C2\Oc3c(ccc(O)c3CN3CCN(C)CC3)C2=O)cc1`: the outcome was inactive.
With `N=c1oc2cc(O)ccc2cc1C(=O)Nc1nc2ccccc2s1` the entry was “inactive”; with `Cc1oc(/N=C/c2ccc(F)cc2)c(C#N)c1C`, “inactive”.
For `CN1CCc2c(sc(NC(=O)Cc3ccccc3)c2C#N)C1`, the compound was classed as inactive.
With `O=C(Cc1csc(-c2ccccc2)n1)NCc1ccccc1F` the entry was “inactive”.
